The source of these data is PubChem BioAssay.

One may read the viability as a read-out of living cells in per cent, often relative to untreated cells.

“And” between values parts separate entries of the source, which are not always exact repeats. Equal values may be shown once. The source made the active and inactive calls.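 How the source made its calls, unless noted: active means viability loss from added drug above about 55%, and viability with drug at most 40%, in both replicates (limit read from the data, passing the limit was not always enough); inconclusive means both conditions met in only one replicate; inactive means neither replicate meets both conditions.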

A short description of one experiment: growth inhibitors of H69AR lung tumor, primary screen, human, duplicate replicates (AID 580;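 active means viability at or under a set limit in both replicates, limit being median viability minus 3 SD, cut at about 48% in these data, passing the limit was not always enough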;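 further: 100% = mean luminescence of untreated wells and 0% = no signal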). Particulars: H69AR lung tumor cells viability, ATP luminescence, 72 h; at 10 µM; active compounds read low.
As for `O=C1CCCN1CCCNc1ncnc2c1[nH]c1ccc(Cl)cc12`, the viability was 80.9% (inactive).
With `C=CCNS(=O)(=O)c1ccc2nsnc2c1`, the viability is 100% (inactive).
On the same count and under the same terms, for `O=C(O)c1oc2ccccc2c1-n1cccc1` the value was 96.8% (inactive); for `COCCn1c(SCc2csc(-c3ccccc3)n2)nc2ccccc21`, 88.5% (inactive).
Still for that read-out and setting: for `Nc1nc2ccccc2n1C(=O)CCc1ccccc1` the value was 48.4% (active); for `Cc1cccc2cc(CN(CCN3CCCC3)C(=O)NC3CCCCC3)c(=O)[nH]c12`, 91% (inactive).
Same read-out and setting: for `Cc1ccc(-c2noc(CCC(=O)NCCc3ccccc3Cl)n2)cc1` the value was 99.6% (inactive); for `COc1ccc2c(c1OC)C(=O)OC2C1c2c(cc3c(c2OC)OCO3)CCN1C` (stereo not given), 73.8% (inactive).
Take `CCOC(=O)CNC(=O)Nc1nnc(-c2ccc(OCC)cc2)o1`: the viability was 98.3% (inactive).
As for `C/C(N)=C(/C#N)C(=O)COC(=O)CCSc1ccccc1`, the viability was 101% (inactive).
With `CCOC(=O)C1=C(C)NC(C)=C(C(=O)OCC)C1C(=O)OC1CCOC1=O` (stereo not given), the viability was 93.8% (inactive).
Turning to `CCC1(NC(C)=O)CC2CC1CC2NC(C)=O` (stereo not given), the viability was 100% (inactive).
Regarding `CC(C)COc1nc2ccccc2nc1C(C#N)C(=O)NC1CCCCC1` (stereo not given), the viability was 84.9% (inactive).
As for `CCc1cc(C(=O)OC)c(NC(=O)CCC(=O)O)s1`, the viability was 107% (inactive).
On to `Cc1cccc2cc(CN(CCCO)C(=O)Nc3ccc(Cl)cc3)c(=O)[nH]c12`, for which the viability was 77.1% (inactive).
Take `O=C(CCN1CCN(C(=O)c2ccco2)CC1)Nc1ccc(F)cc1`: the viability is 97% (inactive).
As to `CCC(=NC(C)c1ccccc1)c1c(O)n(C)c(=O)n(C)c1=O` (stereo not given), the viability is 90.7% (inactive).
Still for that read-out and setting: for `O=C(O)CCCCCNc1nc(=S)[nH]c2ccccc12` the value was 89.3% (inactive).
In the case of `CCOC(=O)N1CCN(C(=O)c2ccc3nc4cc(Cl)ccc4c(=O)n3c2)CC1`, the viability was 91.1% (inactive).
On to `COc1ccc(OC)c(C(=O)CSc2nnc(-c3ccc(OC)c(OC)c3)o2)c1`, for which the viability was 74.5% (inactive).
Regarding `C[C@H](NC(=O)NCc1cccs1)C(=O)O`, the viability is 93.6% (inactive).
With `CC1CCN(CC(O)COC2CCC(C(C)(C)C)CC2)CC1` (stereo not given), the viability is 74.5% (inactive).
Consider `Cc1cccc(N2CCN(C(=O)Cn3ccc4ccccc4c3=O)CC2)c1C`, for which the viability is 95% (inactive).
Take `Cc1cc(NC(=O)CCC(=O)N(c2cccnc2)C(C(=O)NC2CCCC2)c2ccccc2F)no1` (stereo not given): the viability was 93.3% (inactive).
Same read-out and setting: for `Cc1ccc(NC(=O)CCC(=O)O)cc1F` the value was 104% (inactive); for `CC1C=CC(C)C(C(=O)O)C1C(=O)O` (stereo not given), 93% (inactive).
With `Cc1ccc(-c2nnn(CC(=O)N(CC3CCCO3)C(C(=O)NC(C)(C)C)c3ccc(F)cc3)n2)o1` (stereo not given), the viability was 101% (inactive).
Regarding `CN(C)C(=O)c1ccc(COc2ccccc2Br)o1`, the viability was 90.7% (inactive).
For the compound `CCOC(=O)C1C2C=CC3(CN(c4cccc(Cl)c4)C(=O)C13)O2` (stereo not given), the viability is 97.5% (inactive).
For the compound `O=C(NCCC1=CCCCC1)C1CCN(C(=O)Nc2ccccc2)CC1`, the viability is 101% (inactive).
With `CCOC(=O)C1CCN(c2c(N(C)Cc3ccco3)c(=O)c2=O)CC1`, the viability was 104% (inactive).
As for `CCN(CC)CCn1c2ccccc2c2nc(C)sc21`, the viability was 92.6% (inactive).
As to `COc1cc(C(=O)OCC(=O)N(C)Cc2ccccc2)cc(OC)c1OC`, the viability was 94.8% (inactive).
As for `COc1ccc(C)cc1NC(=O)COCC(=O)O`, the viability is 103% (inactive).
The same measure, in the same setting: for `Cc1c(C(=O)O)sc2ncn(C)c(=O)c12` the value was 103% (inactive); for `O=C(COC(=O)C1=COCCO1)Nc1ccccc1Oc1ccccc1`, 93.8% (inactive); for `O=C(Nc1cccc2ccccc12)c1cnccn1`, 95% (inactive).
`CCOC(=O)c1cccnc1SCC(=O)NC(C)CC` (stereo not given): the viability was 102% (inactive).
As to `CCOc1nc2ccccc2nc1NS(=O)(=O)c1ccccc1`, the viability is 88.5% (inactive).
As for `Cc1cc(N2C(=O)C3C4C=CC(C4)C3C2=O)ccc1Br` (stereo not given), the viability was 101% (inactive).

Another experiment in a line: reversal of MRP1-mediated doxorubicin resistance, pilot screen, H69AR cells, doxorubicin co-treatment (AID 601). Particulars: H69AR cells + 2 uM doxorubicin, CellTiter-Glo, 72 h; at 10 µM; active compounds read high.
Regarding `O=C1CCCN1CCCNc1ncnc2c1[nH]c1ccc(Cl)cc12`, the differential viability (reversal) is 3.12% (inactive).
For `C=CCNS(=O)(=O)c1ccc2nsnc2c1`, the differential viability (reversal) was -1.67% (inactive).
In the case of `O=C(O)c1oc2ccccc2c1-n1cccc1`, the differential viability (reversal) is -0.995% (inactive).
Consider `COCCn1c(SCc2csc(-c3ccccc3)n2)nc2ccccc21`, for which the differential viability (reversal) was -2.99% (inactive).
As to `Nc1nc2ccccc2n1C(=O)CCc1ccccc1`, the differential viability (reversal) was -27.6% (inactive).
The same measure, in the same setting: for `Cc1cccc2cc(CN(CCN3CCCC3)C(=O)NC3CCCCC3)c(=O)[nH]c12` the value was -1.06% (inactive).
For the compound `Cc1ccc(-c2noc(CCC(=O)NCCc3ccccc3Cl)n2)cc1`, the differential viability (reversal) was 12% (inactive).
On the same count and under the same terms, for `COc1ccc2c(c1OC)C(=O)OC2C1c2c(cc3c(c2OC)OCO3)CCN1C` (stereo not given) the value was -40% (inactive) and -23.1% (inactive); for `CCOC(=O)CNC(=O)Nc1nnc(-c2ccc(OCC)cc2)o1`, 8% (inactive); for `C/C(N)=C(/C#N)C(=O)COC(=O)CCSc1ccccc1`, -0.045% (inactive).
As to `CCOC(=O)C1=C(C)NC(C)=C(C(=O)OCC)C1C(=O)OC1CCOC1=O` (stereo not given), the differential viability (reversal) was 2.32% (inactive).
The same measure, in the same setting: for `CCC1(NC(C)=O)CC2CC1CC2NC(C)=O` (stereo not given) the value was 11% (inactive); for `CC(C)COc1nc2ccccc2nc1C(C#N)C(=O)NC1CCCCC1` (stereo not given), -20.3% (inactive); for `CCc1cc(C(=O)OC)c(NC(=O)CCC(=O)O)s1`, 17.8% (inactive).
`Cc1cccc2cc(CN(CCCO)C(=O)Nc3ccc(Cl)cc3)c(=O)[nH]c12`: the differential viability (reversal) was 5.85% (inactive).
Take `O=C(CCN1CCN(C(=O)c2ccco2)CC1)Nc1ccc(F)cc1`: the differential viability (reversal) is 6.06% (inactive).
Take `CCC(=NC(C)c1ccccc1)c1c(O)n(C)c(=O)n(C)c1=O` (stereo not given): the differential viability (reversal) is -14.2% (inactive).
For `O=C(O)CCCCCNc1nc(=S)[nH]c2ccccc12`, the differential viability (reversal) is 10.3% (inactive).
With `CCOC(=O)N1CCN(C(=O)c2ccc3nc4cc(Cl)ccc4c(=O)n3c2)CC1`, the differential viability (reversal) is 2.21% (inactive).
On to `COc1ccc(OC)c(C(=O)CSc2nnc(-c3ccc(OC)c(OC)c3)o2)c1`, for which the differential viability (reversal) was 0.865% (inactive).
Take `C[C@H](NC(=O)NCc1cccs1)C(=O)O`: the differential viability (reversal) is 0.105% (inactive).
Turning to `CC1CCN(CC(O)COC2CCC(C(C)(C)C)CC2)CC1` (stereo not given), the differential viability (reversal) is 3.15% (inactive).
`Cc1cccc(N2CCN(C(=O)Cn3ccc4ccccc4c3=O)CC2)c1C`: the differential viability (reversal) is -1.24% (inactive).
On to `Cc1cc(NC(=O)CCC(=O)N(c2cccnc2)C(C(=O)NC2CCCC2)c2ccccc2F)no1` (stereo not given), for which the differential viability (reversal) is 4.7% (inactive).
`Cc1ccc(NC(=O)CCC(=O)O)cc1F`: the differential viability (reversal) was 12.2% (inactive).
Same read-out and setting: for `CC1C=CC(C)C(C(=O)O)C1C(=O)O` (stereo not given) the value was -5.29% (inactive); for `Cc1ccc(-c2nnn(CC(=O)N(CC3CCCO3)C(C(=O)NC(C)(C)C)c3ccc(F)cc3)n2)o1` (stereo not given), 3.52% (inactive); for `CN(C)C(=O)c1ccc(COc2ccccc2Br)o1`, 13% (inactive).
For the compound `CCOC(=O)C1C2C=CC3(CN(c4cccc(Cl)c4)C(=O)C13)O2` (stereo not given), the differential viability (reversal) is 1.17% (inactive).
In the case of `O=C(NCCC1=CCCCC1)C1CCN(C(=O)Nc2ccccc2)CC1`, the differential viability (reversal) is 5.69% (inactive).
Still for that read-out and setting: for `CCOC(=O)C1CCN(c2c(N(C)Cc3ccco3)c(=O)c2=O)CC1` the value was 15% (inactive); for `CCN(CC)CCn1c2ccccc2c2nc(C)sc21`, -7.46% (inactive).
The same measure, in the same setting: for `COc1cc(C(=O)OCC(=O)N(C)Cc2ccccc2)cc(OC)c1OC` the value was -2.6% (inactive); for `COc1ccc(C)cc1NC(=O)COCC(=O)O`, 7.92% (inactive).
Consider `Cc1c(C(=O)O)sc2ncn(C)c(=O)c12`, for which the differential viability (reversal) is 11.7% (inactive).
Take `O=C(COC(=O)C1=COCCO1)Nc1ccccc1Oc1ccccc1`: the differential viability (reversal) is 5.48% (inactive).
For `O=C(Nc1cccc2ccccc12)c1cnccn1`, the differential viability (reversal) was 12.5% (inactive).
Turning to `CCOC(=O)c1cccnc1SCC(=O)NC(C)CC` (stereo not given), the differential viability (reversal) is 9.73% (inactive).
In the case of `CCOc1nc2ccccc2nc1NS(=O)(=O)c1ccccc1`, the differential viability (reversal) is 0.49% (inactive).
As to `Cc1cc(N2C(=O)C3C4C=CC(C4)C3C2=O)ccc1Br` (stereo not given), the differential viability (reversal) is 11.6% (inactive).
